Screening data deposited in PubChem by National Center for Advancing Translational Sciences (NCATS).
WRN inhibitor – WRN helicase (human) inhibition. Potency, µM (top dose mostly 114 µM), for the others: at the highest dose activity change, negative = inhibition, hits mostly inhibitors. Q14191. 360,000 tested, 0.46% active. AID 651768. WRN helicase unwinding, fluorescent forked duplex, kinetic; note: potency is the fitted concentration of half-maximal effect; % is set by controls: 0 for no effect and ±100 for the full control effect; nearly all actives have a fitted effect of over 55% in size
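Kinetic red-fluorescence monitoring (525/598 nm) tracks WRN helicase activity after 100 nM fluorophore-quencher forked duplex and 2 mM ATP are added to 20 nM enzyme pretreated 15 min at room temperature with compound.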
Pol kappa inh-1 – DNA polymerase kappa (human) inhibition; Q9UBT6; purified Pol kappa, fluorescent DNA synthesis assay, 10 min; Potency, µM (series often up to 107 µM), for the others: at the top dose activity, negative = inhibition, most hits filed as inhibitors; 400,000 tested, 0.53% active; note: potency is the fitted concentration of half-maximal effect; % is set by controls: 0 for no effect and ±100 for the full control effect
Target sequence (Q9UBT6 whole entry, looked up): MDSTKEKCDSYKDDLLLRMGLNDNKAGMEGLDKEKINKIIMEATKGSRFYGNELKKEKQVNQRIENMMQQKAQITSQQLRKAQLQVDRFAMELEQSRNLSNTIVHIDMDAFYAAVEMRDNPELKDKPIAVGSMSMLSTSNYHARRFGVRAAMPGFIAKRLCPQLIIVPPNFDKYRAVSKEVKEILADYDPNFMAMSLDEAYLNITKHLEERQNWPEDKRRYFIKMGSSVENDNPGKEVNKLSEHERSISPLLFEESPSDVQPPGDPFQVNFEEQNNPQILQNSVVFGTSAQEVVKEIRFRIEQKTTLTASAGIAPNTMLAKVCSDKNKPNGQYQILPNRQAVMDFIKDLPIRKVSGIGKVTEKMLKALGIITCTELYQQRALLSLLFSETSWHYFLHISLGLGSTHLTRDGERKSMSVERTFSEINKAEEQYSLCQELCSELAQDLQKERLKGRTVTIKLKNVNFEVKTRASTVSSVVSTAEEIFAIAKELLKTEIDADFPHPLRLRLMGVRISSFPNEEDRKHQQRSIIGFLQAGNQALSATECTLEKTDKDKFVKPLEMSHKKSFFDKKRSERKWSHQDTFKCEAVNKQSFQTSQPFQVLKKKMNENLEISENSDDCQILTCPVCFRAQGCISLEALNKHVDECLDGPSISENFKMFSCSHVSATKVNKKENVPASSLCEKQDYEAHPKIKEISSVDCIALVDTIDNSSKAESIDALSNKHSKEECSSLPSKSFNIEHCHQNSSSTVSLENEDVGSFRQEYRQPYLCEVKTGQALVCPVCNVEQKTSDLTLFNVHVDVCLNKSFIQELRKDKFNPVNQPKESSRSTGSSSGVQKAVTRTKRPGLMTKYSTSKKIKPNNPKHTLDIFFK
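Pol kappa 10 nM + cpd, 15 min RT; start w/ substrate 50 nM final; fluorescence kinetic read, 0 and 10 min. Neg ctrl: buffer, no enzyme.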
Pol beta inh – blocks human DNA polymerase beta activity; Pol beta primer extension/strand displacement, fluorescence kinetic; Potency, µM (doses to about 114 µM), for inactives: top-dose activity change, negative = inhibition, actives largely listed as inhibitors; 340,000 tested, 1.3% active; AID 485314; note: potency is the fitted concentration of half-maximal effect; % is set by controls: 0 for no effect and ±100 for the full control effect
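Pol beta (10 nM) was preincubated with compound for 15 min at room temperature. The reaction was then started with 50 nM substrate and read immediately and after a further 10 min at room temperature.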
Pol eta inh-1 – DNA polymerase eta (human) inhibition; Q9Y253; recombinant Pol eta, fluorescent DNA replication assay; AID 588591; 390,000 tested, 1.2% active; Potency, µM (titrated, usually from 114 µM), inactives show top-dose activity change, negative = inhibition, actives largely listed as inhibitors; note: potency is the fitted concentration of half-maximal effect; % is set by controls: 0 for no effect and ±100 for the full control effect
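Pol eta (10 nM) was preincubated with compounds for 15 min at room temperature, after which fluorescent replication substrate (50 nM final) was added to start the reaction. Fluorescence was read kinetically at 0 and 10 min.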
PI5P4Ka inh – blocks human PI5P4K alpha kinase activity | PI5P4Kalpha enzyme, ADP-Glo luminescence, 60 min; stronger effect = lower value | max response, % | 330,000 tested, 1.2% active | AID 652105; active = max response of -50% or lower; inconclusive = between -30% and -50%; inactive = -30% or higher; note: value at the top dose of about 77 µM; % is set by controls: 0 for no effect and ±100 for the full control effect
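Quantitative HTS of the MLSMR library against PI5P4Kalpha with substrate. ATP added last at 5 microM final; room temperature, 60 minutes. Remaining ATP depleted, ADP converted and read as luminescence.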
Pol iota inh – inhibitors of human DNA polymerase iota; Q9UNA4; 390,000 tested, 1% active; Potency, µM (top dose mostly 115 µM), without a hit: at the highest dose activity, negative = inhibition, usual class: inhibitors; Pol iota fluorescent replication assay, 10 min; AID 588590; note: potency is the fitted concentration of half-maximal effect
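Pol iota at 10 nM preincubated 15 min with compounds at room temperature; reaction started with fluorescent substrate, 50 nM final. Fluorescence read kinetically at 0 and 10 min; buffer-only wells as negative control.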
GALK confirm – galactokinase (human) inhibition, confirmation. Potency, µM (highest dose often 115 µM), for inactives: at the top dose activity, negative = inhibition, hits mostly inhibitors. AID 2015. purified GALK, Kinase-Glo ATP depletion luminescence. shares compounds with Pol eta inh-1. 150 tested, 70% active
Redox cycling – generates H2O2 by redox cycling, flagging GALK artifacts; Potency, µM (doses to about 115 µM), for the others: at the highest dose activity change, negative = H2O2 signal, usual class: inhibitors; shares compounds with Pol eta inh-1; Phenol red-HRP H2O2 redox cycling, absorbance 600 nm; 150 tested, 40% active
HEK293 tox – HEK-293 cytotoxicity, GALK inhibitor secondary | shares compounds with Pol eta inh-1 | HEK-293 viability, ATP luminescence (CellTiter-Glo), 24/48 h | Potency, µM (series often up to 46.1 µM), for the others: at the highest dose activity change, negative = cytotoxicity, most hits filed as inhibitors | 170 tested, 10% active; note: potency is the fitted concentration of half-maximal effect; % is set by controls: 0 for no effect and ±100 for the full control effect
Pol kappa inh-2 – confirmation of human DNA polymerase kappa inhibitors; shares compounds with Pol eta inh-1; purified Pol-kappa, fluorescent strand-displacement substrate; Potency, µM, usual class: inhibitors; 920 tested, 76% active; note: potency is the fitted concentration of half-maximal effect
Pol eta inh-2 – Pol eta (human) inhibition, cherry-pick confirmation; shares compounds with Pol eta inh-1; 2,600 tested, 64% active; Pol eta primer extension, TAMRA/BHQ fluorescence, 10 min; AID 720502; Potency, µM, most hits filed as inhibitors; note: potency is the fitted concentration of half-maximal effect
The depositor's hits bear a star; ? = inconclusive; . = not tested or not shown; [ ] = remark or other dose. Most compounds without a hit are left out; they make up all but 2.8% or so of the library. Unless noted, calls come from the whole dose curve; as a rule, active = well fitted curve in the direction sought with a large enough effect; inconclusive = small, poorly fitted or top-dose-only effect, or another doubt; inactive = no such curve, though single readings can be large; an effect the other way counts as inactive or inconclusive.

SMILES	WRN inhibitor	Pol kappa inh-1	Pol beta inh	Pol eta inh-1	PI5P4Ka inh	Pol iota inh	Pol eta inh-2	others
COc1ccc(N2Cc3cccc(C(=O)N4CCOCC4)c3C2=O)cc1	10.2%	3.6%	2.6%	-7.7%	-4.0	17.3%	.
Cc1ccc(S(=O)(=O)NNC(=O)C(=O)NNS(=O)(=O)c2ccc(C)cc2)cc1	-0.3%	-3.1%	?	-7.6%	5.9	0.4%	.
CC(C)(C)NS(=O)(=O)c1ccc(CCC(=O)NCc2ccco2)cc1	-10.2%	-6.6%	1.2%	0.5%	-4.7	14.6%	.
Nc1nnc(CC(=O)N/N=C/c2cc([N+](=O)[O-])cc(Br)c2O)s1	56.2µM*	50.1µM*	?	?	?	?	?	Pol kappa inh-2=47.4*
Fc1ccc(C2=NC(c3cccc(C(F)(F)F)c3)=Nc3ccccc3N2)cc1	.	0.1%	22.3%	.	.	16.4%	.
Cc1cc(N=NC(=O)c2ccccc2)ccc1O	4.7%	-11.9%	0.4%	1.8%	-12.0	?	.
COc1cc(/C=C(/C#N)C(=O)Nc2ccccc2)c(Br)cc1OCc1ccc(C(=O)O)cc1	?	-16.0%	-13.6%	79.4µM*	4.5	?	?
CNC(=S)N/N=C/c1ccc(-c2ccc(C(=O)O)cc2)o1	-7.7%[11.6 µM]	?	?	22.4µM*	-61.7*	?	33.8*
O=C(Nn1nnnc1Nc1ccccc1)C12CC3CC(CC(C3)C1)C2	-8.5%	-8.2%	27.3%	0.1%	6.1	10.7%	.
COc1ccccc1CNc1ncncc1-c1ccccc1C(F)(F)F	.	0.4%[60.1 µM]	.	.	.	.	.
N#Cc1c(NC(=O)/C=C/c2ccco2)sc2c1CCCC2	?	-25.7%	?	?	-62.9*	50.1µM*	84.9*
Oc1ccc(/C=N/n2c(COc3ccccc3)n[nH]c2=S)cc1O	?	20µM*	6.31µM*	?	-23.4	6.31µM*	16.9*
CCOCCCN(Cc1ccco1)S(=O)(=O)c1cc2c(cc1Cl)NC(=O)CO2	.	0.8%[60.1 µM]	?	79.4µM*	.	?	?	Pol kappa inh-2=?
Cc1cccc(C)c1NC(=O)C(c1ccccc1)N(C)CCc1ccccc1 (stereo unspecified)	-1.7%	.	.	.	-2.8	.	.
Cc1cc(CNC(=O)c2cccc3c2C(=O)c2ccc(-c4ccc(F)cc4OCc4ccccc4)cc2S3(=O)=O)c(C(F)(F)F)o1	-12.2%[11.6 µM]	79.4µM*	.	20µM*	-27.3	39.8µM*	53.6*
COc1ccc(N2CCN(S(=O)(=O)c3c(C(=O)N4CCOCC4)c(C)n(C)c3C)CC2)cc1	3.8%	-3.2%	-1.1%	-0.5%	0.3	34.8%	.
O=C1NC(=Nc2ccccc2Cl)S/C1=C\c1cc([N+](=O)[O-])ccc1O	-26.6%	?	?	79.4µM*	-67.0*	35.5µM*	.	Pol kappa inh-2=?
CC[C@]12c3[nH]c4ccccc4c3CCN1C(=O)C(CC(=O)NCCCn1ccnc1)C[C@@H]2C(=O)N1CCN(C(=O)C2CC2)CC1 (stereo partly specified)	-0.7%	-12.4%	.	-10.2%	-0.9	-6.9%	.
Cc1ccc(S(=O)(=O)Oc2ccc(/C=C3/C(=N)N4C(=NC3=O)SN=C4S(C)(=O)=O)cc2)cc1	?	-27.5%	1.0%	28.2µM*	-58.8*	?	67.5*	GALK confirm=29.8µM*;Redox cycling=-0.5%;HEK293 tox=-0.3%
CCOC(=O)c1cnc2cc(F)c(F)cc2c1Nc1ccccc1O	.	3.8%	25.0%	5.8%	.	20.1%	.
COc1ccccc1CNc1cc(-c2cccc(C#N)c2)ncn1	.	-0.1%[60.1 µM]	.	.	.	.	.
COc1cc(-c2[nH]nc3c2C(c2ccoc2)C(C#N)=C(N)O3)cc(OC)c1OC (stereo unspecified)	-31.0%[57.1 µM]	?	17.8µM*	?	?	?	?
CC(C)CC(=O)N1CCN(C(=O)c2ccc(F)cc2)CC1	-4.8%	-8.3%	?	-3.2%	3.2	6.3%	.
Cc1cc2oc(C(=O)Nc3sc4c(c3C(=O)NCc3ccco3)CCC4)cc(=O)c2cc1C	.	?	?	50.1µM*	.	?	?	Pol kappa inh-2=?
Cc1cccc(N2CC(c3nc4ccc(C)cc4[nH]3)CC2=O)c1 (stereo unspecified)	.	-14.7%	-0.7%	-10.4%	.	38.2%	.
SMILES	WRN inhibitor	Pol kappa inh-1	Pol beta inh	Pol eta inh-1	PI5P4Ka inh	Pol iota inh	Pol eta inh-2	others
C=CCn1c(=O)c(C(=O)Nc2ccccc2S(N)(=O)=O)c(O)c2ccccc21	-1.1%	-9.4%	4.1%	-20.3%	-8.0	161.6%	.
Cc1cccc(C)c1NC(=O)C(C)Sc1n[nH]c(-c2ccncc2)n1 (stereo unspecified)	2.7%	4.6%	61.5%	-19.1%	2.4	29.1%	.
COc1ccc(N2Cc3cccc(C(=O)Nc4ccc(Cl)cc4)c3C2=O)cc1	.	-31.8%	12.6µM*	?	.	?	?	Pol kappa inh-2=?
CC1=C(C)C(=O)N(c2ccccn2)C1=O	0.2%	-1.0%	9.4%	-12.8%	4.3	8.9%	.
CCC[C@H]1C[C@H](C(=O)NC(C(C)Cl)C2O[C@@H](SC)C(OP(=O)(O)O)[C@@H](O)[C@@H]2O)N(C)C1 (stereo partly specified)	.	-9.1%[60.1 µM]	.	.	.	.	.
c1coc(-c2nc3ccccc3nc2-c2ccco2)c1	?	?	17.8µM*	50.1µM*	.	?	?
